# Laboratory results published in PubChem BioAssay (EPA / NIEHS).
# The source made the active and inactive calls. How the source made its calls: active means hit-call score of the fitted dose curve at least 0.9, where 1 is the maximum; inactive means score below 0.9.
# Biological target: Aryl hydrocarbon receptor (Homo sapiens) (UniProt P35869)
# Test: ATG_Ahr_CIS: Attagene CIS-FACTORIAL HepG2 Assay for human Aryl Hydrocarbon Receptor (Ahr) (AID 2282930)
# Conditions: HepG2 AhR cis-factorial reporter transcription; actives raise or lower the signal
# Protocol: ATG_CIS is a cell-based, multiplexed-readout assay that uses HepG2, a human liver cell line, with measurements taken at 24 hours after chemical dosing in a 24-well plate.ATG_Ahr_CIS is one of 52 assay component(s) measured or calculated from the ATG_CIS assay. It is designed to make measurements of mRNA induction, a form of inducible reporter, as detected with fluorescence intensity signals by Reverse transcription polymerase chain reaction (RT-PCR) and Capillary electrophoresis technology.Data from the assay component ATG_Ahr_CIS was analyzed into 1 assay endpoint. This assay endpoint, ATG_Ahr_CIS, was analyzed with bidirectional fitting relative to DMSO as the negative control and baseline of activity. Using a type of inducible reporter, measures of mRNA for gain or loss-of-signal activity can be used to understand the reporter gene at the transcription factor-level as they relate to the gene AHR. Furthermore, this assay endpoint can be referred to as a primary readout, because this assay has produced multiple assay endpoints where this one serves a reporter gene function. To generalize the intended target to other relatable targets, this assay endpoint is annotated to the dna binding intended target family, where the subfamily is basic helix-loop-helix protein.
# Human liver HepG2 cells are transiently transfected with multiple reporter transcription units (MRTUs) in 6-well plates using FuGene 6 reagent (Roche; 3 ml FuGene/1 mg DNA). The MRTU constructs are regulated by a cis-regulating element (promoter). […] A major difference between the CIS and TRANS system is that in CIS activities of endogenous TFs are measured, whereas the TRANS assay evaluates changes in activities of exogenous, chimeric NR-Gal4 proteins. […] At the end of 24 hour incubation, total RNA was isolated using TriZol reagent (Invitrogen). The isolated RNA is then reverse-transcribed using oligo(dT) primer and Mo-MLV reverse transcriptase (Invitrogen) with DNAse I (Ambion) treatment for 30 min. The one-tenth of the produced cDNA was amplified by PCR using Taq DNA polymerase (Invitrogen) and two reporter sequence-specific primers. The PCR products were fluorescently labeled by primer extension with 6-arboxyfluorescein (6-FAM) 5'-labeled reporter sequence-specific primer (2 min at 95 C, 20 s at 68 C and 10 min at 72 C) and these products were digested with 5U of HpaI (New England Biolabs) for 2h at 37 C. […] The raw capillary electrophoresis data was processed using Attagraph software (Attagene).
# Chain of Aryl hydrocarbon receptor (Homo sapiens) (P35869 whole entry, looked up): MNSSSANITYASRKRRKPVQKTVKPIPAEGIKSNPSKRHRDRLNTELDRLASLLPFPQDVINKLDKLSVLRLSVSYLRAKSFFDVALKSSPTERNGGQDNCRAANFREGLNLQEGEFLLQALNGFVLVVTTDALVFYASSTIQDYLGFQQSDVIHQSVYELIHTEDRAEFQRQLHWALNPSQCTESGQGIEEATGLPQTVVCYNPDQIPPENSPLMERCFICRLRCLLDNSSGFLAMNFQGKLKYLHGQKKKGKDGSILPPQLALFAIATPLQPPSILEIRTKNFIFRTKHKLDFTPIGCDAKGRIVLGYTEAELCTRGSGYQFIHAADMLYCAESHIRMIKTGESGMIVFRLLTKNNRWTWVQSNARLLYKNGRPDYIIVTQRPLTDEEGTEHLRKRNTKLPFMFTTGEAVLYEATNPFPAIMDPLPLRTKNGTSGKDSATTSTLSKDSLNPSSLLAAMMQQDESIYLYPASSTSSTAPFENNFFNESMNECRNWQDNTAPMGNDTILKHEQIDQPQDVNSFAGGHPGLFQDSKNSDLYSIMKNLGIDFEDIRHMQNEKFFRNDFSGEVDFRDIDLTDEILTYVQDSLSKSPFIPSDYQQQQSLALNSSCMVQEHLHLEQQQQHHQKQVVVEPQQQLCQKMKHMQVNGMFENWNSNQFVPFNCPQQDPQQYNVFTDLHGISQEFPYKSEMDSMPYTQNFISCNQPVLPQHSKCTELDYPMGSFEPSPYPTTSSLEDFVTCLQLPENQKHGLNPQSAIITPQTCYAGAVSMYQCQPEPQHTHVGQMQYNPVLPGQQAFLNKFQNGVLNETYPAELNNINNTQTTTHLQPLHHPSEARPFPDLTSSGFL
SMILES,outcome,AC50
CCCC(=O)OCCC(C)CCC=C(C)C (stereo not given),inactive,
CCc1ccc(C=O)cc1,inactive,
CC[Si](OC(C)=O)(OC(C)=O)OC(C)=O,inactive,
Clc1sc(Cl)c(Cl)c1Cl,inactive,
NNc1nc(-c2ccc(N)cc2)cs1,inactive,
CC(O)C(C)O (stereo not given),inactive,
COc1nc(C)nc(N)n1,inactive,
CN(C)CCOCCN(C)C,inactive,
O=C=NC1CCC(CC2CCC(N=C=O)CC2)CC1 (stereo not given),,83.7 µM (active)
CC(=O)O[C@H](CC(=O)[O-])C[N+](C)(C)C,inactive,
CCC(=O)OCc1ccccc1,inactive,
CO[Si](CCCn1c(=O)n(CCC[Si](OC)(OC)OC)c(=O)n(CCC[Si](OC)(OC)OC)c1=O)(OC)OC,inactive,
O=S(=O)(O)NC1CCCCC1,inactive,
O=[N+]([O-])c1ccc(C=Cc2ccc([N+](=O)[O-])cc2S(=O)(=O)O)c(S(=O)(=O)O)c1,inactive,
OCCOc1cccc(OCCO)c1,inactive,
CC(C)(CO)[N+](=O)[O-],inactive,
COc1cccc(OC)c1,inactive,
CCCCCCCCCCCCSC,inactive,
NC(N)=NC(=O)c1nc(Cl)c(N)nc1N,inactive,
CCC/C=C/C=O,inactive,

SMILES,outcome,AC50
C=C(C)C(=O)OCCOC(=O)CC(C)=O,inactive,
CCCOCC(C)O (stereo not given),inactive,
Cc1ccc(C=O)cc1,inactive,
CCn1c2ccccc2c2cc(N)ccc21,,5.05 µM (active)
COC(=O)OC,inactive,
Cc1cccc(C)c1[N+](=O)[O-],inactive,
O=C(O)c1cccc(C(F)(F)F)c1,inactive,
Nc1cc(N)cc(C(=O)O)c1,inactive,
CCCCCCCCCCCCOCCO,,33.4 µM (active)
O=c1[nH]c(=O)n([C@H]2CCCO2)cc1F,inactive,
CC(C)=CCC/C(C)=C/COC=O,inactive,
O=C(O)c1cn(-c2ccc(F)cc2)c2cc(N3CCNCC3)c(F)cc2c1=O,inactive,
CCC(O)CO (stereo not given),inactive,
COc1ccc(OC)c(OC)c1,inactive,
CN1[C@@H]2CC(OC(=O)[C@H](CO)c3ccccc3)C[C@H]1[C@@H]1O[C@@H]12 (stereo not given in full),inactive,
c1ccc2c(c1)c1cccc3ccc4cccc2c4c31,inactive,
CCCCOCCOCCSC#N,inactive,
O=c1cc(-c2ccccc2)oc2cc(O)cc(O)c12,,5.85 µM (active)
O=C(O)C[C@H](O)C[C@H](O)/C=C/c1c(C2CC2)nc2ccccc2c1-c1ccc(F)cc1,inactive,
CO[Si](C)(OC)c1ccccc1,,130 µM (active)
